# Calls of active or inactive are those of the source. Cut-off read from the data, not from the text of the source, unless noted: active = inhibition above about 80%; inactive = the rest.
# How the values were obtained:
# [1] = compounds altering circadian rhythm period length – cell-based, LOPAC library, luminescence reporter (AID 2774; call rule not given here;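 note: values are relative to mean of DMSO wells on each plate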); details: circadian reporter cells, at 7 µM, actives lie on both sides
# [2] = tested on: Hepatitis C virus NS3 helicase; test: blockers of NS3h binding to ssDNA – biochemical, fluorescence polarization, LOPAC1280 library, primary screen (AID 687035; in the data active = inhibition above about 37%); details: Purified HCV NS3 helicase, Cy5-dT15 ssDNA binding fluorescence polarization; stronger effect = higher value; concentration not given here
# [3] = compounds altering Cy5-DNA-NS3h complex signal – biochemical, LOPAC1280, artefact control for HCV NS3 helicase inhibitor project (AID 687037; call rule not given here); details: Cy5-DNA-NS3h complex fluorescence interference counterscreen
# [4] = growth inhibition, single agent or in combination, cell-based, chromothripsis tumors, cisplatin or BGB combos (AID 1671449); details: LFS_MB_P medulloblastoma cells;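 note: cells exposed for 96 hours; 0% = vehicle DMSO and 100% = killing by high DMSO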
# [5] = growth inhibition, single agent and combos, cell-based, chromothripsis tumors, cisplatin or BGB combos (AID 1671450); details: HDN33 neuroblastoma cells, stronger effect = higher value;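 note: cells exposed to compound for four days; 0% = vehicle DMSO and 100% = cell killing by high DMSO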
# [6] = growth inhibition, single agents and combos, ICB984, cell-based, cisplatin or BGB combos, synergistic combos for chromothripsis tumors (AID 1671451; call rule not given here;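 note: cells exposed for 96 hours before readout; 0% = vehicle DMSO and 100% = killing by high DMSO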); details: ICB984 medulloblastoma cells, drug combinations, stronger effect = higher value
# [7] = growth inhibition, single agents and combos, LFS_MB_1R, cell-based, cisplatin or BGB combos, synergistic combos for chromothripsis tumors (AID 1671452); details: LFS_MB_1R medulloblastoma cells, stronger effect = higher value;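 note: cells exposed for 96 hours before readout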
# [8] = growth inhibition, single agents and combos, HTB85, cell-based, BGB or cisplatin IC20 combos, synergistic combos for chromothripsis tumors (AID 1671453); details: HTB85 osteosarcoma cells, drug combinations, stronger effect = higher value;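 note: cells exposed for 96 hours before readout; 0% = vehicle DMSO and 100% = high DMSO killing control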
# [9] = growth inhibition, single agents and combos, CRL2098, cell-based, BGB or cisplatin IC20 combos, synergistic combos for chromothripsis tumors (AID 1671454); details: CRL2098 osteosarcoma cells, drug combinations, stronger effect = higher value;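 note: cells exposed for 96 h before readout; 0% = vehicle DMSO and 100% = killing by high DMSO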
# [10] = growth inhibition, single agents and combos, HD-MB03, cell-based, BGB or cisplatin IC20 combos, synergistic combos for chromothripsis tumors (AID 1671455; in the data active = inhibition above about 83%;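 note: 0% = vehicle DMSO and 100% = high DMSO as cytotoxic control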); details: HD-MB03 medulloblastoma cells, stronger effect = higher value
# [11] = growth inhibition, single agents and combos, UWB1.289, cell-based, BGB or cisplatin combos, synergistic combos for chromothripsis tumors (AID 1671456); details: UWB1.289 ovarian carcinoma cells, stronger effect = higher value;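 note: cells exposed to compound for four days; 0% = vehicle DMSO and 100% = killing by high DMSO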
# [12] = growth inhibition, single agents and combos, LFS_MB_2R, cell-based, cisplatin combos, synergistic combos for chromothripsis tumors (AID 1671457); details: LFS_MB_2R medulloblastoma cells, stronger effect = higher value;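 note: cells exposed to compound for four days before readout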
# [13] = growth inhibition, MDA-MB-436, cell-based, BGB or cisplatin combos, synergistic combos for chromothripsis tumors (AID 1671458; call rule not given here;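 note: cells exposed for 96 hours; 0% = vehicle DMSO and 100% = killing by high DMSO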); details: MDA-MB-436 breast carcinoma growth inhibition, drug combinations, stronger effect = higher value
# [14] = UWB1.289_BRCA1 ovarian cancer growth, cell-based, BGB or cisplatin combinations (AID 1671459); details: UWB1.289 BRCA1 ovarian carcinoma, drug combinations, stronger effect = higher value
# [15] = drug combination toxicity in non-malignant astrocytes – cell-based, BGB or cisplatin IC20 combos, cytotoxicity control for chromothriptic childhood tumor combination screen (AID 1671460); details: Human astrocytes, viability inhibition, drug combinations, at 0.5 µM, stronger effect = higher value;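 note: cells exposed to compounds for 96 hours before viability readout; 0% = vehicle and 100% = killing control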
# [16] = BT084 cell growth, single and combined drugs, ICGC_MB145, cisplatin and BGB IC40 combos (AID 1671461); details: BT084 medulloblastoma cells, drug combinations, stronger effect = higher value;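 note: cells exposed to drugs for 96 hours; 0% = vehicle DMSO and 100% = high DMSO full killing control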
# [17] = RCMB18 cell growth, single agent and combined, cisplatin and BGB IC40 combos (AID 1671462); details: RCMB18 medulloblastoma cells, stronger effect = higher value;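 note: cells exposed to compound for four days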
# [18] = CRL1545 cell growth, single agent and combined, cisplatin and BGB IC20 combos (AID 1671464); details: CRL1545 osteosarcoma cells, stronger effect = higher value;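 note: cells exposed to compound for 96 hours before readout; 0% = vehicle DMSO and 100% = high DMSO killing control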
# [19] = measured here: combination with BGB IC40, at 0.05 µM
# [20] = measured here: with BGB IC20 combination, at 0.5 µM
# [21] = measured here: with cisplatin IC20 combination, at 0.5 µM
# [22] = measured here: combination with cisplatin, at 0.5 µM
# [23] = measured here: combination with cisplatin, at 5 µM
smiles,measurement,setting,value
NC(Cc1ccc(N(CCCl)CCCl)cc1)C(=O)O (configuration not stated),period change,[1],0.08 h (inactive)
same,inhibition,[2],-5% (inactive)
same,fluorescence ratio (interference),[3],1 (inactive)
same,inhibition,"[4]; at 0.5 µM, stronger effect = higher value",-11.1% (inactive)
same,inhibition,"[4]; measured here: combination with BGB IC20, at 0.005 µM",-25.1%
same,inhibition,"[4]; measured here: combination with BGB IC40, at 0.005 µM",-17.8%
same,inhibition,[4]; [19],-29.1%
same,inhibition,"[4]; measured here: combination with cisplatin, at 0.5 µM, stronger effect = higher value",-3.85%
same,inhibition,"[4]; measured here: combination with cisplatin, at 5 µM, stronger effect = higher value",7.41%
same,inhibition,"[5]; BGB combo, at 5 µM",28.5%
same,inhibition,[5]; at 0.5 µM,-17.3% (inactive)
same,inhibition,"[5]; cisplatin combo, at 5 µM",18.9%
same,inhibition,[5]; [20],-14.2%
same,inhibition,[5]; [21],-16.2%
same,inhibition,"[5]; single agent, at 5 µM",3.9%
same,inhibition,"[6]; BGB IC20 combo, at 0.005 µM",-15.2%
same,inhibition,"[6]; BGB IC40 combo, at 0.005 µM",-22.4%
same,inhibition,"[6]; BGB IC40 combo, at 0.05 µM",14.2%
same,inhibition,[6]; at 0.5 µM,-37% (inactive)
same,inhibition,"[6]; cisplatin combo, at 0.05 µM",11.8%
same,inhibition,"[6]; cisplatin combo, at 0.5 µM",-52.6%
same,inhibition,"[6]; cisplatin combo, at 5 µM",-29.7%
same,inhibition,"[6]; measured here: 5 uM single agent, at 5 µM",-16.8%
same,inhibition,[7]; at 0.5 µM,-27.3% (inactive)
same,inhibition,[7]; [19],-28.4%
same,inhibition,[7]; [22],-42.9%
same,inhibition,[7]; [23],34.7%
same,inhibition,[8]; at 0.5 µM,5.83% (inactive)
same,inhibition,"[8]; measured here: with BGB IC20, at 0.5 µM",1.88%
same,inhibition,"[8]; measured here: with BGB IC20, at 5 µM",54.4%
same,inhibition,"[8]; measured here: with cisplatin IC20, at 0.5 µM",-13.1%
same,inhibition,"[8]; measured here: with cisplatin IC20, at 5 µM",74.4%
same,inhibition,"[8]; single agent, at 5 µM",59.9%
same,inhibition,[9]; at 0.5 µM,-91.3% (inactive)
same,inhibition,"[9]; measured here: combination with BGB at IC20, at 0.5 µM",-104%
same,inhibition,"[9]; measured here: combination with cisplatin at IC20, at 0.5 µM",-99.5%
same,inhibition,[10]; at 0.5 µM,12.1% (inactive)
same,inhibition,"[10]; measured here: combo with BGB at IC20, at 0.5 µM",19.3%
same,inhibition,"[10]; measured here: combo with cisplatin at IC20, at 0.5 µM",20.5%
same,inhibition,[11]; at 0.5 µM,-2.07% (inactive)
same,inhibition,"[11]; measured here: inhibition with BGB combination, at 0.05 µM",-36%
same,inhibition,"[11]; measured here: inhibition with cisplatin combination, at 0.05 µM",-22.5%
same,inhibition,[12]; at 0.5 µM,-18.9% (inactive)
same,inhibition,[12]; [22],-23.8%
same,inhibition,[12]; [23],-58.8%
same,inhibition,[13]; at 0.5 µM,10.4% (inactive)
same,inhibition,"[13]; measured here: BGB combination, at 0.5 µM",2.27%
same,inhibition,"[13]; measured here: BGB combination, at 5 µM",8.02%
same,inhibition,"[13]; measured here: cisplatin combination, at 0.5 µM",6.39%
same,inhibition,"[13]; measured here: cisplatin combination, at 5 µM",33.3%
same,inhibition,"[14]; BGB combination, concentration series, at 5 µM",31.5%
same,inhibition,[14]; at 0.5 µM,4.15% (inactive)
same,inhibition,"[14]; cisplatin combination, concentration series, at 5 µM",41.4%
same,inhibition,[15],16.9% (inactive)
same,inhibition,[15]; measured here: combo with BGB IC20,22.5%
same,inhibition,[15]; measured here: combo with cisplatin IC20,4.4%
same,inhibition,[16]; at 0.5 µM,-14.6% (inactive)
same,inhibition,"[16]; cisplatin combination, at 0.5 µM",5.86%
same,inhibition,"[16]; cisplatin combination, at 5 µM",35.1%
same,inhibition,"[16]; measured here: BGB IC40 combination 0.05 uM, at 0.05 µM",-5.01%
same,inhibition,"[16]; single agent, at 5 µM",-20.7%
same,inhibition,[17]; at 0.5 µM,-26.4% (inactive)
same,inhibition,"[17]; cisplatin combo, at 5 µM",81.5%
same,inhibition,"[17]; measured here: BGB IC40 combination, at 0.05 µM",-33.2%
same,inhibition,[17]; [22],-31.6%
same,inhibition,"[17]; single agent, at 5 µM",-6.56%
same,inhibition,[18]; at 0.5 µM,-21.6% (inactive)
same,inhibition,[18]; [20],-14.9%
same,inhibition,[18]; [21],-27.8%
same,inhibition,"[18]; single agent, at 0.05 µM",-31.8%
same,inhibition,"[18]; single agent, at 5 µM",43.7%
CP(=O)(O)CCCN,period change,[1],-0.005 h (inactive)

# From PubChem BioAssay
